Calls of active or inactive are those of the source. How the calls were made is not given here.
Test: High Content Assay for Compounds that inhibit the Assembly of the Perinucleolar Compartment:Cell Migration SAR
Settings: PC3M 3D collagen invasion, Hoechst imaging, 5 d
Source text: The perinucleolar compartment (PNC) is a non-membrane-bound nuclear subdomain that is associated with but structurally distinct from the nucleolus. The PNC is a heritable trait, in which the number of PNCs per cell in daughter cells often mimics that of their mother cells. The PNC is heterogeneous in shape, is stable through interphase, disassembles during mitosis, and reassembles in early G1. The PNC is concentrated with newly synthesized RNA polymerase III (pol III) RNAs (MRP RNA, RNAse P H1 RNA, hY RNAs[hY1, 2, 5], Alu RNA, and SRP [7SL] RNA) and RNA binding proteins (nucleolin, PTB, CUG-BP, KSRP, Raver1, Raver2, and Rod). […] In collaboration between Sui Huang from Northwestern University and the NCGC, a high content assay was developed and screened. The hits were then tested in follow-up assays. High-content tumor cell migration assays in 3-dimensional extracellular matrices are powerful tools for modeling and understanding the biology of this critical step in the process of metastasis. However, most of the available methods are not amenable to the throughput required by studies of comparative pharmacology or small scale screening. For this reason, we worked with BellBrook Labs(R) to test our compounds in their automated high-content tumor cell invasion assays.[35] […]

Row | Compound | Potency
1 | N=c1c2c(-c3ccccc3)c(-c3ccccc3)n(Cc3ccccc3)c2ncn1C1CCC(O)CC1 (stereo unspecified) | 3.98 µM (active)

— PubChem BioAssay AID588738 (National Center for Advancing Translational Sciences (NCATS), 2011)
